# Assay outcomes deposited in PubChem BioAssay by National Center for Advancing Translational Sciences (NCATS).
# Sampled rows, rich in hits. Any-hit rate of the full collection: about 6.1%.
# DRD3 agonist = qHTS of D3 Dopamine Receptor Agonist: qHTS; D3R DiscoveRx beta-arrestin cells, luminescence, 90 min; AID 652048, 2013; 0.58% of 410,000 active; D(3) dopamine receptor (Homo sapiens), P35462; max activation, %; in the data active = max activation above about 30%; note: 0% is about no effect
#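 Cells at 1500/well, incubated overnight, then treated with pinned compounds (dopamine as control) for 90 min at 37 degrees C. DiscoveRx reagent added for 30 - 60 minutes at room temperature; luminescence read.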
# D3 antag = qHTS of D3 Dopamine Receptor Antagonist: qHTS; D3R cells, DiscoveRx beta-arrestin luminescence, antagonist mode; active compounds read low; AID 652054, 2013; max response, negative = inhibition, %; 2.5% of 360,000 active; in the data active = max response below about -50%; inconclusive = no clear call, values can overlap the other calls; note: % is set by controls: 0 for no effect and ±100 for the full control effect
#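 Cells plated overnight at 1500 cells/well, then exposed to library compounds with dopamine controls for 90 minutes at 37 degrees C. DiscoveRx reagent added for 30–60 minutes at room temperature; luminescence read, quantitative HTS format.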
# D1 agonist = Allosteric Agonists of the Human D1 Dopamine Receptor: qHTS. activation, % at 2 µM. HEK293 T-REx D1 cells, calcium flux, agonist mode. D(1A) dopamine receptor (Homo sapiens), P21728. 1% of 360,000 active; in the data active = activation above about 30%; note: 0% is about no effect
# Target sequence (P21728 whole entry, looked up): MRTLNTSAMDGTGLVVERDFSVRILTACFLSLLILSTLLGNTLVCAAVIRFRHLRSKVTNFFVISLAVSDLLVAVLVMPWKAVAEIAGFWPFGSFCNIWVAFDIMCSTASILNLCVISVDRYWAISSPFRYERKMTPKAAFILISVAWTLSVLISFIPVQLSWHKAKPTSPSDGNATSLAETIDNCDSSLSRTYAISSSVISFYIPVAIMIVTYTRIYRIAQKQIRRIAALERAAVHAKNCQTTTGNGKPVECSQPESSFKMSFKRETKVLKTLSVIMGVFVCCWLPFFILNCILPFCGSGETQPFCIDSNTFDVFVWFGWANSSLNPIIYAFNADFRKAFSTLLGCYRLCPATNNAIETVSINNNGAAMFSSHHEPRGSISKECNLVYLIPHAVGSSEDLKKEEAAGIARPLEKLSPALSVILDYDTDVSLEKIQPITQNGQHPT
#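 Agonism was scored from calcium flux recorded over 180 s (1 read/s) after pintool compound addition, following a 10-cycle baseline. Cells were inducible force-coupled HEK293 TREx D1, plated overnight at 30 C and loaded with no-wash calcium dye.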
# D1 potentiator = Potentiators of Human D1 Dopamine Receptor: qHTS; potentiation, % at 10 µM; HEK293 TREx D1 cells, calcium flux, dopamine EC20 potentiation; 0.036% of 360,000 active; in the data active = potentiation above about 30%; note: 0% is about no effect
# D1 antagonist = Antagonist of Human D 1 Dopamine Receptor: qHTS; D(1A) dopamine receptor (Homo sapiens), P21728; HEK293 TREx D1 cells, calcium flux, dopamine EC80; active compounds read low; activity change, negative = inhibition, % at 10 µM; 3.2% of 360,000 active; AID 504652, 2011; in the data active = activity change below about -30%; note: % is set by controls: 0 for no effect and ±100 for the full control effect
#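 Tetracycline-induced HEK293 T-REx cells with force-coupled D1 receptor were loaded with a no-wash calcium dye. Compound was added after a 10 s baseline and read kinetically for 180 s; EC80 dopamine was then added and calcium flux followed another 180 s.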
# An asterisk follows results filed as active; ? = inconclusive; . = no result given.
SMILES,DRD3 agonist,D3 antag,D1 agonist,D1 potentiator,D1 antagonist
Cc1ccc2nc(-c3ccccc3)cc(C(=O)N3CCN(c4ccccc4O)CC3)c2c1,31*,37,3,5,-3
COc1ccc(C(=O)NC(=S)Nc2cc3oc4ccccc4c3cc2OC)cc1,31*,35,3,-7,-78*
CN(C)Cc1csc(NC(=O)Nc2cccc(C(F)(F)F)c2)n1,-2,-10,.,.,.
Cc1ccc(S(=O)(=O)c2cn(C)c3cc(N4CCCCCC4)c(F)cc3c2=O)cc1,3,.,1,1,0
COc1ccc(NC(=O)c2ccc(C)cc2)cc1,-1,14,1,18,3
Cc1ccc2c(c1)c1c(c(=O)n(-c3ccccc3)c(=O)n1CC(=O)N1CCCC1)n2C,0,.,-1,-1,3
N#CC1(c2ccccc2)CCC(NCCc2ccccc2)CC1 (stereo unspecified),-18,-54*,10,-11,4
Cc1nc2ccccc2n1Cc1ccc(Br)cc1,-2,11,.,.,.
COc1ccccc1C(=O)Nc1ccc(S(=O)(=O)Nc2nccs2)cc1,3,9,4,.,-31*
C=CCc1ccccc1OCC(O)CNC(C)C (stereo unspecified),-58,-60*,4,-5,-36*
O=C(NCc1cccnc1)C1CC(c2ccc(F)cc2)=NO1 (stereo unspecified),10,17,3,-6,-31*
O=C(NCCc1ccc(Cl)cc1)c1ccc2c(c1)N(Cc1ccccc1)C(=O)CS2,9,.,1,-1,3
COc1ccccc1N(CC(=O)NCCSCc1ccccc1)S(C)(=O)=O,2,8,1,-3,-16
O=C(Cc1cccc2ccccc12)Nc1c(F)cccc1F,-11,-21,1,-5,-36*
CCOC(=O)c1cc(-c2ccccc2)n(CCC(=O)Nc2ccc(C(F)(F)F)cc2)c1C,-19,.,85*,-6,2
CN1CCc2c(sc3c2C(=O)NC(c2cn(Cc4ccccc4)c4ccccc24)N3)C1 (stereo unspecified),-11,-75*,3,-2,11
Cc1cccc(Cc2cnc(NC(=O)c3ccc4c(c3)CC(c3ccccc3)OC4=O)s2)c1 (stereo unspecified),8,.,1,0,0
COc1cccc(/C=c2\s/c(=C/C(=O)c3ccc(C)cc3)[nH]c2=O)c1OC,-11,7,6,-3,-9
Cc1cc(CNC(=O)c2cccc(OC3CCN(S(=O)(=O)N(C)C)CC3)c2)on1,-8,17,9,-10,-39*
O=C(NC1=NCCS1)c1cc(-c2ccccc2)nn1-c1ccccc1,1,-8,4,0,-47*
CCCCN(C)CCOc1ccccc1OCC,-19,-98*,3,-7,-8
CCc1cc2c(cc3c(=O)n(CC(=O)N4CCCCC4)nc(CC)n32)s1,16,.,0,-1,-10
Cc1cc(C)c(Cn2c(C)c(CNCCCc3ccccc3)c(C(=O)O)c2C)c(C)c1,-14,.,2,-2,8
COc1ccccc1OCCOCCOc1ccccc1Cl,7,4,1,-3,0
O=C1C2C(c3cccc(/C=C/c4ccccc4)c3)CC=CC2C(c2ccc3ccccc3c2)N1Cc1ccccc1 (stereo unspecified),0,29,5,-2,-42*
SMILES,DRD3 agonist,D3 antag,D1 agonist,D1 potentiator,D1 antagonist
CN1CCC(Oc2ccccc2Sc2ccccc2)CC1,-7,-63*,26,-10,-63*
CCOC(=O)N1CCC(NC(=O)CS(=O)Cc2nc(-c3ccc(Cl)cc3)oc2C)CC1 (stereo unspecified),-4,12,0,-5,-14
COc1ccc(/C=C/c2nc3ccccc3n2Cc2ccccc2OC)cc1,0,-2,3,-9,-23
COC(=O)[C@@]12CCCN1[C@H](c1ccc(-c3ccc(F)cc3)cc1)[C@H]1C(=O)N(C)C(=O)[C@H]12,0,1,3,-2,-44*
CC(=O)c1cccc(NC(=O)c2ccc3nc(C(C)C)oc3c2)c1,-9,.,2,0,13
Cn1c(N2CCN(C(c3ccccc3)c3ccccc3)CC2)nc2ccccc21,-5,16,4,1,22
COc1ccc(NC(=O)C(c2ccccc2)N(C)C(=O)/C=C\c2ccc3c(c2)OCO3)cc1 (stereo unspecified),-19,.,3,-1,-4
Cc1ccc2c(c1)c1c(c(=O)n(Cc3ccccc3)c(=O)n1Cc1ccccc1F)n2C,0,.,0,-1,3
OC(c1ccccc1)(c1ccccc1)C1CCN(CCCOc2cccc(OC(F)(F)F)c2)CC1,-14,-81*,.,.,.
COc1ccc(N2CCCC2)c(NC(=O)c2ccc([N+](=O)[O-])o2)c1,-1,10,4,-11,-36*
CC(C)Oc1ccc(CC(=O)NNC(=S)Nc2ccccc2)cc1,1,0,6,-7,5
COc1cc(OC)c(OC)cc1/C=C/c1nc2cc3ccccc3cc2c(=O)n1-c1ccc(Cl)cc1,-1,.,23,-3,-2
O=C(Cc1ccccc1)N/N=C/c1cc2c(cc1Cl)OCO2,-6,9,16,-11,-40*
COc1ccc(NC(=S)Nc2ccc(N)c([N+](=O)[O-])c2)cc1,-1,-82*,1,-6,-15
Cc1ccc(S(=O)(=O)N2CC3(C)CN(S(=O)(=O)c4ccc(C)cc4)CC(C)(C2)C3)cc1,31*,19,0,5,.
COc1ccc(NC(=O)CCCc2nnc3n(C(C)C)c(=O)c4sccc4n23)cc1Cl,7,.,4,-5,-8
Cc1cccc(N2CCN(S(=O)(=O)c3ccc4c(c3)C(C(C)C)C(=O)N4)CC2)c1C (stereo unspecified),1,.,6,0,-37*
CS(=O)(=O)N(CC(=O)N1CCc2ccccc2C1)c1cccc(F)c1,-5,1,3,-5,-18
CCCOc1ccc(CNC(=O)Cn2cc3c(n2)-c2c(oc(C(=O)N4CCOCC4)c2C)CC3)cc1,4,.,5,-2,-9
CCCNC(=O)Cn1nc(C)c2c(C)n(-c3ccccc3)nc2c1=O,-22,.,2,-5,2
Cc1nnc(NC(=O)c2cccc(S(=O)(=O)N3CC(c4ccccc4)CC3=O)c2)s1 (stereo unspecified),68*,4,0,-3,-19
Cc1noc(C)c1CSCC(=O)N(C)CC(=O)Nc1ccccc1Br,-8,-9,4,-3,-47*
Cc1cccc(C)c1OCc1cn(CC(=O)c2ccc(O)cc2)nn1,-13,-61*,.,.,.
O=C(CCCc1ccccc1)NC1CCSC1=O (stereo unspecified),2,23,0,2,1
COc1ccc(NC(=O)C(c2ccc(Cl)cc2)C(C)C)cn1 (stereo unspecified),-2,-12,39*,10,3
CCn1cc(C(=O)NCC2CCCO2)c(=O)c2cc(S(=O)(=O)N(C)C3CCCCC3)ccc21 (stereo unspecified),-1,-52*,1,2,8
CCCN[C@H]1CCc2nc(N)sc2C1,88*,5,.,.,.
CCOC(=O)CSc1nc2ccccc2c(=O)n1NC(=O)c1ccccc1,35*,7,1,4,-15
